According to PubChem BioAssay (NCI):
About 83,000 compounds went through this panel and 20% of them were active in at least one assay; those are over-represented in the sample as a whole.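 Single-dose data. Exposure time 48 hours. Values below 10 considered active.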 Values without a mark were called inactive. Active and inactive are the calls of the source.

Experiments:
Assay in all cases: NCI-60 one-dose screen, 48 h (100 = growth as untreated, 0 = no growth, -100 = all killed)
Details in all cases: 10 µM
[1] = system: SN12C renal
[2] = system: UO-31 renal
[3] = system: TK-10 renal
[4] = system: ACHN renal
[5] = system: CAKI-1 renal
[6] = system: A498 renal
[7] = system: CCRF-CEM leukemia
[8] = system: MOLT-4 leukemia
[9] = system: SR leukemia
[10] = system: RPMI-8226 leukemia
[11] = system: OVCAR-8 ovarian
[12] = system: OVCAR-5 ovarian
[13] = system: OVCAR-4 ovarian
[14] = system: SK-OV-3 ovarian
[15] = system: IGROV1 ovarian
[16] = system: HS 578T breast
[17] = system: T-47D breast
[18] = system: OVCAR-3 ovarian
[19] = system: NCI/ADR-RES ovarian

| Compound | growth [1] [%] | growth [2] | growth [3] | growth [4] | growth [5] | growth [6] | growth [7] | growth [8] | growth [9] | growth [10] | growth [11] | growth [12] [%] | growth [13] | growth [14] [%] | growth [15] | growth [16] [%] | growth [17] | growth [18] | growth [19] |
| --- | --- | --- | --- | --- | --- | --- | --- | --- | --- | --- | --- | --- | --- | --- | --- | --- | --- | --- | --- |
| COc1ccc2nc3cc(Cl)ccc3c(NCCNCC(C)O)c2c1 (stereo not given) | 27.3 | 32.4% | -15.6% (active) | 22.6% | 47.6% | 37% | 19.3% | 11.7% | 2.01% (active) | 19.8% | 17.1% | 24.6 | 37% | 37.5 | 26.2% | 67.2 | 25.9% | – | – |
| CCCCCCCCN(CCCCCCCC)CCCCCCCCCN1CCCc2cc(OC)ccc21 | 82.7 | 80.4% | 117% | 96.5% | 99.3% | 96% | 85.8% | 85.8% | 77.5% | 65.9% | 101% | 90.9 | 78.2% | 93.6 | 101% | 91.3 | 74.3% | – | – |
| COc1ccc(Nc2ncnc3c2c(SC)nn3-c2ccccc2)cc1 | 83.8 | 77.2% | 117% | 100% | 82.7% | 118% | 98.5% | 88.1% | 84.2% | 85.3% | 98% | 96.7 | 73.3% | 109 | 88.4% | 136 | 70.7% | 99.1% | 91.9% |
| Nc1ccc2c(c1)C1(CCC2)NC(=O)NC1=O (stereo not given) | 97.3 | 93.3% | 109% | 101% | 95.7% | 101% | 96.9% | 98.8% | 89.7% | 98.4% | 100% | 92.8 | 106% | 109 | – | 103 | 96.3% | 110% | 108% |
| O=C(Nc1cccc(-n2cc(-c3ccncc3)c(-c3cc(O)cc(Cl)c3)n2)c1)c1cc(C(F)(F)F)cc(C(F)(F)F)c1 | 50.3 | 49.1% | 73% | 37.7% | 58.5% | 40.3% | 26.9% | 19.5% | 3.15% (active) | 32.1% | 39.6% | 70.7 | 59.6% | 68.8 | – | 65.9 | 26.3% | 15.2% | 46.9% |
| Cc1cccc2c(NCCN(C)C)c3cccc(C(=O)NCCN(C)C)c3nc12 | 15.9 | -67.6% (active) | -15.9% (active) | -44.6% (active) | 6.76% (active) | 33.8% | 3.77% (active) | 1.96% (active) | -14.7% (active) | -34.6% (active) | – | 26.1 | -44% (active) | 19.7 | -61% (active) | 10.2 | 29.3% | 13.9% | -3.11% (active) |
| CCN(CC)CCSCCN(CC)CC | 101 | 97.1% | 103% | 99% | 98% | 89.4% | 91.9% | 105% | – | 105% | 101% | 94.3 | 96.4% | 98.9 | 109% | 106 | 94% | 108% | 108% |
| CCCCCCCCCCCCCCCC(=O)OC1[C@@H](OC(=O)CCCCCCCCCCCCCCC)[C@@H](C(=O)N[C@@H](CCCCN)C(=O)OC)O[C@H]1n1cnc2c(=O)[nH]c(NC(=O)C(C)C)nc21 (stereo not given in full) | 105 | 87.1% | 101% | 102% | 94% | 98.1% | 86% | 93.4% | – | 92.5% | 87% | 108 | 120% | 99.4 | 91.8% | 107 | 88.2% | 105% | 102% |
| COc1cc(-c2cc(/C=C/C(=O)c3ccc(N)cc3)[nH]n2)cc(OC)c1OC | 13.2 | 6% (active) | -2.46% (active) | -52.8% (active) | 9.46% (active) | -8.28% (active) | 5.88% (active) | 3.34% (active) | 9.82% (active) | -26.5% (active) | -53.4% (active) | – | 26.8% | 27.2 | – | 19.2 | 5.11% (active) | -45.9% (active) | 64.7% |
